Test results published in PubChem BioAssay AID1159580 (chemical genetic matrix, 2015).
Where “and” joins values, the source holds several entries; their conditions need not be identical. Equal entries are not always repeated. About 2,000 (36%) of roughly 5,500 compounds were called active. Another 18% or so got no clear call; they are omitted. No stated cut-off is given here; in the data, active means normalized growth mostly below about 0.91 (no sharp cut-off); inconclusive means no clear call, values can overlap the other calls; inactive means mostly above about 0.92. Some of the results follow.

Experiment: chemical genetic growth profiling, strain panel (AID 1159580);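 further: tested at 20 µM; growth read once vehicle control cultures reached saturation at 30 °C; 1 = growth at the plate median or of vehicle wells; lower values mean less growth of the strain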
Conditions: growth OD

Measured: normalized growth

CC(NC(C)(C)C)C(=O)c1cccc(Cl)c1 (stereo unspecified)
inactive: S. cerevisiae deletion strains, locus YJR075W, strain HOC1, active compounds read low 1.02 | S. cerevisiae deletion strains, locus YKL009W, strain mrt4, active compounds read low 0.977 | S. cerevisiae deletion strains, locus YKL068W, active compounds read low 1.02 | S. cerevisiae deletion strains, locus YKL085W, strain MDH1 (second series), active compounds read low 1.02 | S. cerevisiae deletion strains, locus YKL085W, strain MDH1, active compounds read low 1.02 | S. cerevisiae deletion strains, locus YKL160W, strain elf1, active compounds read low 0.996 | S. cerevisiae deletion strains, locus YKL190W, strain CNB1, active compounds read low 1.01 | S. cerevisiae deletion strains, locus YKR001C, strain vps1, active compounds read low 1.02 | S. cerevisiae deletion strains, locus YKR026C, strain gcn3, active compounds read low 0.995 | S. cerevisiae deletion strains, locus YKR091W, strain srl3, active compounds read low 0.998 | S. cerevisiae deletion strains, locus YLL001W, strain dnm1, active compounds read low 0.993 | S. cerevisiae deletion strains, locus YLL026W, active compounds read low 1 | S. cerevisiae deletion strains, locus YLL041C, strain sdh2, active compounds read low 1 | S. cerevisiae deletion strains, locus YLR027C, strain aat2, active compounds read low 1 | S. cerevisiae deletion strains, locus YLR039C, strain RIC1, active compounds read low 1.03 | S. cerevisiae deletion strains, locus YLR058C, strain SHM2, active compounds read low 1.01 | S. cerevisiae deletion strains, locus YLR102C, strain apc9, active compounds read low 1.03 | S. cerevisiae deletion strains, locus YLR113W, strain HOG1, active compounds read low 0.986 | S. cerevisiae deletion strains, locus YLR221C, strain rsa3, active compounds read low 1.01 | S. cerevisiae deletion strains, locus YLR258W, strain gsy2, active compounds read low 0.996 | S. cerevisiae deletion strains, locus YLR262C, strain YPT6 (second series), active compounds read low 0.977 | S. cerevisiae deletion strains, locus YLR262C, strain YPT6, active compounds read low 1.05 | S. cerevisiae deletion strains, locus YLR268W, strain sec22, active compounds read low 1.03 | S. cerevisiae deletion strains, locus YLR320W, strain mms22, active compounds read low 0.985 | S. cerevisiae deletion strains, locus YLR330W, strain CHS5, active compounds read low 1.01 | S. cerevisiae deletion strains, locus YLR342W, strain FKS1 (second series), active compounds read low 0.98 | S. cerevisiae deletion strains, locus YLR342W, strain FKS1, active compounds read low 0.997 | S. cerevisiae deletion strains, locus YLR357W, strain rsc2, active compounds read low 0.983 | S. cerevisiae deletion strains, locus YLR370C, strain arc18, active compounds read low 1 | S. cerevisiae deletion strains, locus YLR371W, strain rom2, active compounds read low 1.04 | S. cerevisiae deletion strains, locus YLR384C, strain iki3, active compounds read low 0.993 | S. cerevisiae deletion strains, locus YLR418C, strain cdc73, active compounds read low 1.03 | S. cerevisiae deletion strains, locus YML016C, strain PPZ1, active compounds read low 1.01 | S. cerevisiae deletion strains, locus YML032C, strain rad52, active compounds read low 1.03 | S. cerevisiae deletion strains, locus YML120C, strain ndi1, active compounds read low 1.01 | S. cerevisiae deletion strains, locus YML124C, strain tub3, active compounds read low 1.04 | S. cerevisiae deletion strains, locus YMR058W, strain fet3, active compounds read low 0.997 | S. cerevisiae deletion strains, locus YMR078C, strain ctf18, active compounds read low 1.04 | S. cerevisiae deletion strains, locus YMR125W, strain sto1, active compounds read low 0.999 | S. cerevisiae deletion strains, locus YMR129W, active compounds read low 1 | S. cerevisiae deletion strains, locus YMR205C, strain PFK2, active compounds read low 0.982 | S. cerevisiae deletion strains, locus YMR223W, strain ubp8, active compounds read low 1.01 | S. cerevisiae deletion strains, locus YMR231W, strain pep5, active compounds read low 0.997 | S. cerevisiae deletion strains, locus YMR263W, strain SAP30, active compounds read low 1.01 | S. cerevisiae deletion strains, locus YMR307W, strain GAS1, active compounds read low 1 | S. cerevisiae deletion strains, locus YNL067W, strain RPL9B, active compounds read low 1.01 | S. cerevisiae deletion strains, locus YNL071W, strain lat1, active compounds read low 1.01 | S. cerevisiae deletion strains, locus YNL128W, strain TEP1, active compounds read low 1.02 and 0.978 | S. cerevisiae deletion strains, locus YNL153C, strain GIM3, active compounds read low 1.01 | S. cerevisiae deletion strains, locus YNL175C, strain NOP13, active compounds read low 0.99 | S. cerevisiae deletion strains, locus YNL183C, strain NPR1, active compounds read low 0.965 | S. cerevisiae deletion strains, locus YNL197C, strain WHI3, active compounds read low 1.02 | S. cerevisiae deletion strains, locus YNL209W, strain ssb2, active compounds read low 1.01 | S. cerevisiae deletion strains, locus YNL224C, strain SQS1, active compounds read low 0.999 | S. cerevisiae deletion strains, locus YNL233W, strain BNI4, active compounds read low 0.999 | S. cerevisiae deletion strains, locus YNL248C, strain rpa49, active compounds read low 0.992 | S. cerevisiae deletion strains, locus YNL250W, strain rad50, active compounds read low 1.04 | S. cerevisiae deletion strains, locus YNL271C, strain bni1, active compounds read low 1.03 | S. cerevisiae deletion strains, locus YNL298W, strain CLA4, active compounds read low 1 | S. cerevisiae deletion strains, locus YNL307C, strain MCK1, active compounds read low 1.03 | S. cerevisiae deletion strains, locus YNL322C, strain KRE1 (second series), active compounds read low 0.995 | S. cerevisiae deletion strains, locus YNL322C, strain KRE1, active compounds read low 1.01 | S. cerevisiae deletion strains, locus YNR049C, strain mso1, active compounds read low 1.01 | S. cerevisiae deletion strains, locus YNR052C, strain pop2, active compounds read low 1.01 | S. cerevisiae deletion strains, locus YOL006C, strain TOP1, active compounds read low 1.05 | S. cerevisiae deletion strains, locus YOL012C, strain htz1 1.05 | S. cerevisiae deletion strains, locus YOL147C, strain pex11, active compounds read low 1.04 | S. cerevisiae deletion strains, locus YOR001W, strain rrp6, active compounds read low 1 | S. cerevisiae deletion strains, locus YOR061W, strain CKA2, active compounds read low 1.02 | S. cerevisiae deletion strains, locus YOR069W, strain VPS5, active compounds read low 1.01 | S. cerevisiae deletion strains, locus YOR070C, strain gyp1, active compounds read low 1 | S. cerevisiae deletion strains, locus YOR080W, strain dia2, active compounds read low 0.996 | S. cerevisiae deletion strains, locus YOR083W, strain WHI5 (second series), active compounds read low 1.01 | S. cerevisiae deletion strains, locus YOR083W, strain WHI5, active compounds read low 0.996 | S. cerevisiae deletion strains, locus YOR106W, strain vam3, active compounds read low 0.989 | S. cerevisiae deletion strains, locus YOR136W, strain idh2, active compounds read low 1.03 | S. cerevisiae deletion strains, locus YOR144C, strain elg1, active compounds read low 1.03 | S. cerevisiae deletion strains, locus YOR184W, strain ser1, active compounds read low 1.06 | S. cerevisiae deletion strains, locus YOR231W, strain MKK1, active compounds read low 1 | S. cerevisiae deletion strains, locus YOR265W, strain rbl2, active compounds read low 0.994 | S. cerevisiae deletion strains, locus YOR270C, strain vph1, active compounds read low 0.995 | S. cerevisiae deletion strains, locus YOR290C, strain snf2, active compounds read low 1.02 | S. cerevisiae deletion strains, locus YOR316C, strain cot1, active compounds read low 1.03 | S. cerevisiae deletion strains, locus YPL051W, strain arl3, active compounds read low 1 | S. cerevisiae deletion strains, locus YPL055C, strain LGE1, active compounds read low 1.02 and 0.98 | S. cerevisiae deletion strains, locus YPL078C, strain atp4, active compounds read low 0.998 | S. cerevisiae deletion strains, locus YPL106C, strain sse1, active compounds read low 0.976 | S. cerevisiae deletion strains, locus YPL240C, strain hsp82, active compounds read low 1 | S. cerevisiae deletion strains, locus YPL241C, strain CIN2, active compounds read low 1.01 and 0.988 | S. cerevisiae deletion strains, locus YPL256C, strain CLN2, active compounds read low 1.03 | S. cerevisiae deletion strains, locus YPR119W, strain clb2, active compounds read low 1.04 | S. cerevisiae deletion strains, locus YPR141C, strain kar3, active compounds read low 1.02 | S. cerevisiae deletion strains, locus YPR163C, strain tif3, active compounds read low 1.04 | S. cerevisiae deletion strains, locus YPR167C, strain met16, active compounds read low 1.03 | S. cerevisiae deletion strains, strain wtn01, active compounds read low 1.03 | S. cerevisiae strains, strain wild type, active compounds read low 1
